The record followed here is PubChem BioAssay AID624040 (The Scripps Research Institute Molecular Screening Center, 2012).

Out of some 360,000 compounds screened, about 2,100 (0.58%) were called active.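 Rule for the calls: active = inhibition above a per-plate cutoff, the mean of that plate's test compounds plus 3 SD (cut at about 27% in these data); inactive = the rest.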 Many of the other results were omitted from the sample, so actives are more common in it than they were.

In this experiment the target is Muscarinic acetylcholine receptor M5 (Homo sapiens) (UniProt P08912). The experiment in a line: CHRM5 blockers of acetylcholine calcium response – CHO cells, Fluo-8 calcium fluorescence, primary screen (AID 624040).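 Note: 0% = acetylcholine EC80 with DMSO and 100% = DMSO without agonist.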 The note with it: CHO-hM5 cells, ACh EC80, at 3 µM, active compounds read high.
Sequence of Muscarinic acetylcholine receptor M5 (Homo sapiens) (P08912 whole entry, looked up): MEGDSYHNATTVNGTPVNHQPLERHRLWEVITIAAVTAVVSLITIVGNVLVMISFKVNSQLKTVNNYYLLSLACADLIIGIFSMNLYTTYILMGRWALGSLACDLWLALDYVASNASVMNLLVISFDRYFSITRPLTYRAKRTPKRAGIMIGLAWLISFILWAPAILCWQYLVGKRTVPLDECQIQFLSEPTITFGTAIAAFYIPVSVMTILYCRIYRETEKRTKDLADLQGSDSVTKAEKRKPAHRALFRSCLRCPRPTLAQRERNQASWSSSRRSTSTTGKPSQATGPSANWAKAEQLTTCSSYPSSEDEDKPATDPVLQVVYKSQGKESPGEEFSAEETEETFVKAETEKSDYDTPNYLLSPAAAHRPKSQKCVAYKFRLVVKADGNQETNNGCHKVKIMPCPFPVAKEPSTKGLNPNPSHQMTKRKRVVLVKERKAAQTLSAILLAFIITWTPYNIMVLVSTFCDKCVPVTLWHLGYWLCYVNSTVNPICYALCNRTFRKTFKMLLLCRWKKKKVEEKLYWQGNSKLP
As to `O=C(Cc1ccc(S(=O)(=O)N2CCOCC2)s1)N1CCN(c2ccc(C(F)(F)F)cc2[N+](=O)[O-])CC1`, the inhibition was 17.4% (inactive). Then `CN(Cc1cn(Cc2ccc(C(F)(F)F)cc2)nn1)C1CN(Cc2cn(Cc3ccc(C(F)(F)F)cc3)nn2)S(=O)(=O)C1` (stereo unspecified), with 28.6% (active); and `COc1ccc(OCC(O)CNC(=O)Nc2ccc(Cl)cc2)cc1` (stereo unspecified), with 12.7% (inactive). For the molecule `C[C@H](NC(=O)c1[nH]cnc1C(=O)Nc1nccs1)c1ccccc1`, the inhibition was 11.9% (inactive). The same measure for `O=C(NCc1ccco1)C(c1ccncc1)N(C(=O)Cn1nnc2ccccc21)c1ccccc1` (stereo unspecified): 9.94% (inactive); for `CC(C)c1nnc(NC(=O)C2CCCN2S(=O)(=O)c2ccc(Cl)cc2)s1` (stereo unspecified): -0.86% (inactive); for `Cc1cc2oc3ccc(NCCC4CCCN4C)cc3c(=O)c2cc1C` (stereo unspecified): 9.19% (inactive). Then `CC(C)c1ccc(C=NNc2ccc([N+](=O)[O-])cn2)cc1`, with 27.5% (active). Then `COc1ccc(C(=O)Cn2nnc(-c3ccc(N4CCOCC4)cc3)n2)cc1OC`, with 16.5% (inactive); and `CSc1cccc(NC(=S)N(C(C)C)C(C)c2ccccn2)c1` (stereo unspecified), with 4.26% (inactive); and `COC(=O)/C(C#N)=C/c1occc1C`, with 2.54% (inactive). Turning to `CCCOCC(O)CC(CC)C(=O)NNC(=S)Nc1ccccc1` (stereo unspecified), the inhibition was -7.7% (inactive).

In the case of `C=CCC1(CC=C)CCCN1C(=O)c1cc(COc2ccc(-n3cncn3)cc2)on1`, the inhibition is 41.9% (active). The same measure for `CC(C)(C)C(=O)/C(C#N)=C/c1ccc(O)cc1`: 4.34% (inactive); for `COc1ccc(-n2nnc3c(=O)n(CC(=O)OCc4ccccc4)cnc32)cc1`: 4.49% (inactive); for `Cc1ccc(-c2c[n+](CC(=O)Nc3ccccc3)c3n2CCC3)cc1`: 2.52% (inactive). On to `CCOC12CC(C)(C)CC(C)(CC3=C1C(=O)CC(C)(C)C3)C2` (stereo unspecified), for which the inhibition was -1.41% (inactive). Regarding `Cc1ccc(N2CC(C(=O)NCCS(=O)(=O)N3CCN(c4ccccc4)CC3)CC2=O)cc1` (stereo unspecified), the inhibition was 8.26% (inactive). The same measure for `Cc1cccc(-n2c(Cc3cc(=O)[nH]c(=O)[nH]3)nnc2SC(C)C)c1`: -3.22% (inactive). For the molecule `O=C(COc1ccc(F)cc1Br)NCC1COc2ccccc2O1` (stereo unspecified), the inhibition was -3.52% (inactive). The same measure for `CCC(=O)N1CCN=C1SCc1ccc(F)cc1`: 5.93% (inactive); for `COc1ccc(CCNC(=O)CCc2ccccc2O)cc1OC`: -1.37% (inactive); for `N#C/C=C\Oc1ccc(Cl)cc1N`: 1.41% (inactive). The same measure for `N#Cc1c(-c2ccccc2)c(-c2ccccc2)n[nH]c1=O`: 31.9% (active); for `COc1ccc(-c2[nH]ncc2CN(C)Cc2cccnc2)c(F)c1`: -5.23% (inactive); for `COc1ccc(CNS(=O)(=O)c2cc(-c3cc(C)no3)ccc2C(C)C)cc1`: 27.2% (active). On to `COc1cc(NC(=O)c2ccccc2NS(=O)(=O)c2ccc(Cl)s2)cc(OC)c1`, for which the inhibition was 14.3% (inactive). For the molecule `CC(C)S(=O)(=O)c1csc(NC(=O)Nc2ccc(Cl)cc2)c1Cl`, the inhibition is 37.3% (active). In the case of `COC(=O)c1ccc(NC(=O)c2ccccc2NS(=O)(=O)c2ccccc2)cc1`, the inhibition is 31.6% (active). As to `CCN(CC(=O)Nc1ccccc1C(=O)NC1CC1)Cc1cccs1`, the inhibition was -5.91% (inactive). Regarding `CCCc1cc(C(=O)N2CCCC(CO)(CCCc3ccccc3)C2)n(C)n1` (stereo unspecified), the inhibition was 17% (inactive).

Consider `O=C(OCc1nnc(-c2ccccc2)o1)c1ccc2c(c1)C(=O)N(CCc1ccccc1)C2=O`, for which the inhibition was 5.45% (inactive). The same measure for `NC1=NC(=O)S/C1=C\c1ccc(O)cc1`: -0.48% (inactive); for `Cc1cc2cc(CNC(=O)c3cccs3)ccc2[nH]1`: 97.7% (active).

As to `CC(Sc1nnc(CNC(=O)c2ccccc2F)n1C)C(=O)Nc1nccs1` (stereo unspecified), the inhibition was 5.11% (inactive). The same measure for `CCn1c(N)c(Br)c(=O)[nH]c1=O`: -11.1% (inactive); for `COc1cccc(CNc2nc(NCc3cccs3)nc3ccsc23)c1`: 44.2% (active). With `C[C@H](NS(=O)(=O)c1ccc(Cl)cc1)C(=O)OCC(=O)N1CCOCC1`, the inhibition is 14.1% (inactive). Then `CCN(CC)C(=O)C1CCC(C)(C(=O)O)C1(C)C` (stereo unspecified), with 8.62% (inactive).

Regarding `O=C(c1ccc2c(c1)C(=O)N(Cc1ccncc1)C2=O)N1CCN(S(=O)(=O)c2ccc(OC(F)(F)F)cc2)CC1`, the inhibition is 11.6% (inactive). The same measure for `CCCC[C@@H]1CN=C(N)N1CCc1cc(C(F)(F)F)cc(C(F)(F)F)c1`: 32.4% (active); for `CCOC(=O)c1ccc(N/C(=N/S(=O)(=O)c2ccccc2)c2ccccc2)cc1`: -3.7% (inactive). For `O=C(COC(=O)c1ccc(N2CCCC2=O)cc1)c1ccc(OC(F)F)cc1`, the inhibition was 6.05% (inactive). The same measure for `Cc1ccc(Cn2cc(CN3CC(N4CCN(C)CC4)CS3(=O)=O)nn2)cc1` (stereo unspecified): 0.4% (inactive); for `O=C(c1ccc(N2CCCC2=O)cc1)N1CCN(c2ccc(C(F)(F)F)cc2[N+](=O)[O-])CC1`: 29.3% (active). The same measure for `COC(C/C=C/C(=O)[C@@H](C)OCc1ccccc1)OC`: 3.64% (inactive); for `C=CCC(NC(=O)Cc1ccccc1)C(=O)NCCC` (stereo unspecified): -3.26% (inactive).

`O=C(NNS(=O)(=O)c1ccc(Cl)cc1)C1CCN(Cc2ccccc2)CC1`: the inhibition was 40.5% (active). Then `O=S(=O)(Nc1ccc(O)c2ccccc12)c1ccc(OC(F)(F)F)cc1`, with 7.68% (inactive). The same measure for `CC(C)(C)NC(=O)CN(C(=O)c1ccc(Cl)nc1)c1cccc2ccccc12`: 0.44% (inactive). The same measure for `COc1ccc2c(c1)[C@H]1[C@H](CO2)[C@H](c2ccccc2)[C@]2(C)C(=O)Nc3cc(F)c(F)cc3C(=O)N12`: 11.7% (inactive).

Turning to `CC1=C(C)CC(C(=O)NNC(=O)c2csc3c2CCC(C(C)(C)C)C3)C(C(=O)O)C1` (stereo unspecified), the inhibition is -0.27% (inactive).

On to `CN(C)C(CNC(=O)c1cccc(S(=O)(=O)Nc2ccc(Br)cc2)c1)c1ccco1` (stereo unspecified), for which the inhibition was 4.75% (inactive). The same measure for `COc1ccccc1CNC(=O)COn1nnc2ccc(S(=O)(=O)N3CCOCC3)cc21`: 4.42% (inactive). On to `Cc1cccc(NS(=O)(=O)c2ccc(C)c(C(=O)NCC(c3ccccc3)N(C)C)c2)c1` (stereo unspecified), for which the inhibition is 5.12% (inactive). Then `CC1=C(C(N)=O)C(c2sccc2C)n2nnnc2N1` (stereo unspecified), with -6.06% (inactive); and `Cc1ccc(S(=O)(=O)NCCC(=O)NC2CCN(Cc3ccccc3)CC2)cc1`, with 6.57% (inactive); and `COc1cc(C)nc(N2CCCC(C(=O)NCC(C)C)C2)n1` (stereo unspecified), with -3.29% (inactive). The same measure for `CC(C)(C)[C@H]1C=C(C(=O)NCc2ccccc2)O[C@@H](OCc2ccc(CO)cc2)C1`: 27% (active). Then `C=CC1=C(C(=O)O)N2C(=O)[C@@H](NC(=O)/C(=N/OCC(=O)O)c3csc(N)n3)[C@H]2SC1`, with -2.27% (inactive); and `COc1ccc(CC(=O)NC2CCSc3ccccc32)cc1OC` (stereo unspecified), with 17.6% (inactive); and `CC(Sc1nn(-c2ccc(Cl)cc2)c(=S)s1)C(=O)NCC1CCCO1` (stereo unspecified), with -4.62% (inactive). For `COc1ccc(Cn2cc(CN3CCS(=O)(=O)N(Cc4ccc(-c5cccc(Cl)c5)cc4)C(C)C3=O)nn2)cc1` (stereo unspecified), the inhibition was -2.91% (inactive). Then `COc1ccc(C(CNC(=O)c2cccc(S(=O)(=O)Nc3ccc(Br)cc3)c2)N(C)C)cc1` (stereo unspecified), with 5.55% (inactive); and `COC(CCN(C)C)(c1ccccc1)c1ccccc1`, with 11.5% (inactive). The same measure for `CCOc1ncccc1C(=O)OCC(=O)NC1CC1`: 10.6% (inactive); for `Cc1cc2cc(CNC(=O)c3ccc(S(=O)(=O)N4CCOCC4)cc3)ccc2[nH]1`: 13.1% (inactive); for `Cc1cc(C)c(OCC(=O)N(Cc2cccs2)C2CCS(=O)(=O)C2)c(C)c1` (stereo unspecified): 5.07% (inactive). Then `CCCCCCC(O)(CCN1CCCCC1)c1ccccc1` (stereo unspecified), with 97.8% (active); and `CC(=O)Oc1ccc(C(=O)Nc2nccs2)cc1`, with -0.3% (inactive); and `CCc1ccc(CNC(=O)C2CCN(c3nnc(C)c4c(C)n(-c5ccc(C)cc5)nc34)CC2)cc1`, with 0.33% (inactive).

Regarding `O=C(NCc1ccccc1)C1CCCN(c2nc3ccsc3c(=O)s2)C1` (stereo unspecified), the inhibition was -8.79% (inactive). Consider `C/C(=N\NC(=O)c1cccc([N+](=O)[O-])c1)c1cccnc1`, for which the inhibition is 0.74% (inactive). The same measure for `CC1(C(=O)Nc2ccccc2Br)CCN1C(=O)CC1CC1` (stereo unspecified): 4.22% (inactive); for `Cc1ccc(S(=O)(=O)N2CCOCC2)cc1C(=O)OC1CCCCC1=O` (stereo unspecified): 5.95% (inactive). Then `CC1(C)CC(N2CCN(C(c3ccccc3)c3ccccc3)CC2)=CC(=[N+]2CCCCC2)C1`, with 31.9% (active). The same measure for `COc1ccc(NC(=O)CC(NC(C)c2ccccc2)C(=O)O)cc1` (stereo unspecified): 4.75% (inactive); for `CCC(C)(C)NC(=O)CN(C(=O)CCC(=O)Nc1cc(C)ccn1)c1ccc2c(c1)OCCO2`: -0.46% (inactive); for `Cc1cccc2cc3c(N)c(C(=O)N4CCCc5ccccc54)sc3nc12`: 28.3% (active).

Regarding `COc1ccccc1NS(=O)(=O)c1ccc(C)c(C(=O)NCC(c2ccco2)N(C)C)c1` (stereo unspecified), the inhibition was 6.64% (inactive). For `CSc1ncccc1C(=O)OCC(=O)N1CCOCC1`, the inhibition is -6.57% (inactive). Then `COc1ccccc1NC(=O)CSc1nnc(-c2ccoc2C)n1CCc1ccccc1`, with 6.68% (inactive); and `CCOC(=O)N1CCC(NC(=O)Cn2cc3c(n2)CCCCC3)CC1`, with 0.05% (inactive); and `CCN(C(=O)CSc1nc2ccccc2n1CC)C1CCS(=O)(=O)C1` (stereo unspecified), with -0.58% (inactive). The same measure for `O=C(NC1=CC(=O)c2ccccc2C1=O)c1ccccc1`: 36.2% (active); for `COc1cccc(C(O)c2nc(-c3ccc(C)c(C)c3)cs2)c1` (stereo unspecified): 2.71% (inactive); for `O=C(CCC1CCCCC1)Nc1cc(C(F)(F)F)ccc1N1CCOCC1`: 10.2% (inactive). Regarding `CCOc1cc(C(C(=O)NCC2CCCO2)N(C(=O)Cn2nnc3ccccc32)c2cccc(OC)c2)ccc1O` (stereo unspecified), the inhibition is 31.8% (active).

For `Cc1cn([C@H]2C[C@H](O)[C@@H](/C=C/C(=O)NCCCc3ccccc3)O2)c(=O)[nH]c1=O`, the inhibition is 6.27% (inactive). Then `COc1ccc(CN(C)C(=O)Cc2ccsc2)c(OC)c1OC`, with 6.37% (inactive). Then `Cc1cc(Br)ccc1NC(=O)c1cnc(N2CCN(c3ccccn3)CC2)c2ccccc12`, with 27.7% (active).

The inhibition is the relative decrease from the control value, in per cent.
